{"source": "PubChem BioAssay AID2156", "about": "(Johns Hopkins Ion Channel Center, 2009)", "note": "Hit rate of the full screen: of about 310,000 compounds, about 3,400 (1.1%) were called active. The sample holds actives, similar compounds and a random draw of the others, so the mix is not that of the screen. Unmarked numbers belong to inactive results.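 How the source made its calls: active means fluorescence ratio B-score at most minus 3 library SDs, with starting brightness B-score within 2 library SDs (cut at about -5.5 in these data); inactive means the rest, inconclusive results apart.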"}
{"biological_target": "Potassium voltage-gated channel subfamily KQT member 2 (Rattus norvegicus) (UniProt O88943)", "sequence (O88943 whole entry, looked up)": "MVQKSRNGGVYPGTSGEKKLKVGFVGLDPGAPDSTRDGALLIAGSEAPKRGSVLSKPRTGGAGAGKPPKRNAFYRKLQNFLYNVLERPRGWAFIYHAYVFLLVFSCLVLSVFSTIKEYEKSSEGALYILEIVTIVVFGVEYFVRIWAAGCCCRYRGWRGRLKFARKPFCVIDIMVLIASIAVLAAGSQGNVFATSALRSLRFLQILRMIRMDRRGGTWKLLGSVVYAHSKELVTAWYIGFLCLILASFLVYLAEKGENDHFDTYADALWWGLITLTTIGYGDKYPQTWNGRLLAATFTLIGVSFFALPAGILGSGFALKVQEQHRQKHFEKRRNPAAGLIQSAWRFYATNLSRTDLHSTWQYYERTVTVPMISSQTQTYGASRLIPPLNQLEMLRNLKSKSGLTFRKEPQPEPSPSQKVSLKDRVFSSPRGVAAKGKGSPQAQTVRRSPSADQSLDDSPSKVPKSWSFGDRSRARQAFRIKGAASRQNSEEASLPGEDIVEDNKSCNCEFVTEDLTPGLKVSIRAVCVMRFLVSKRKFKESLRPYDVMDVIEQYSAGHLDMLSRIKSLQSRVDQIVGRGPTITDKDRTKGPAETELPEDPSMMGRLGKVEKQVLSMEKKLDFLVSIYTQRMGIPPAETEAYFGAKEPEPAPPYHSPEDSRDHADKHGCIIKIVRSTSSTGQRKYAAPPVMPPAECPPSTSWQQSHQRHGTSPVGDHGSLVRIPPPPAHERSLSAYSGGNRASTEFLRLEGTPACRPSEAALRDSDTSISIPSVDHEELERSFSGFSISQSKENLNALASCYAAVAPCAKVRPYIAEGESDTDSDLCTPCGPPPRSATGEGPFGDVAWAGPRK", "test": "rat KCNQ2 potassium channel inhibitors, primary screen, cell-based, CHO-K1, FluxOR thallium flux, B-score (AID 2156)", "details": "20 min, at 10 µM; hits give low values"}
{"smiles": "COc1cccc(-c2cc3nc4c(c(N5CCC6(CC5)OCCO6)n3n2)CCCC4)c1", "B-score": "-5.95 (active)"}
{"smiles": "Cc1ccc(C(=O)CSc2ccccc2C(=O)O)cc1", "B-score": "inactive"}
{"smiles": "CSCc1cc(N(C)C)nc(SCc2ccc(Cl)cc2Cl)n1", "B-score": "-9.71 (active)"}
{"smiles": "O=C(Nc1ccccc1-c1ccccc1)c1ccccc1[N+](=O)[O-]", "B-score": -3.5}
{"smiles": "CCc1ccc2ncc(C(=O)c3ccccc3)c(N3CCOCC3)c2c1", "B-score": "-9.81 (active)"}
{"smiles": "Cc1ccc2nc(SCC(=O)N3CCN(c4ccccc4)CC3)nc(=O)n2c1", "B-score": -0.18}
{"smiles": "Cc1ccc(Cc2nnc(SCC(=O)Nc3ccc(C)cc3C)[nH]c2=O)cc1", "B-score": "inactive"}
{"smiles": "Cc1cccc(N2CCN(C(c3ccc(N(C)C)cc3)c3nnnn3C(C)(C)C)CC2)c1C", "note": "(stereo unspecified)", "B-score": "-6.02 (active)"}
{"smiles": "COC(=O)CNC(=O)c1cc(-c2ccncc2)nc2ccccc12", "B-score": -0.09}
{"smiles": "O=C(COC(=O)c1ncc(Cl)c(Cl)c1Cl)NCc1cccs1", "B-score": -2.02}
{"smiles": "Clc1ccccc1SCc1nc2ccccc2[nH]1", "B-score": "-5.77 (active)"}
{"smiles": "Fc1ccccc1C(c1nnnn1Cc1ccc2c(c1)OCO2)N1CCN(Cc2ccccc2)CC1", "note": "(stereo unspecified)", "B-score": -1.43}
{"smiles": "COc1ccc(S(=O)(=O)N2CCOC23CCN(S(=O)(=O)c2ccc([N+](=O)[O-])cc2)CC3)cc1", "B-score": -0.03}
{"smiles": "CCN1CCN(c2ccc(S(=O)(=O)N3CCCCC3)cc2NC(=O)c2cccc(NC(C)=O)c2)CC1", "B-score": "inactive"}
{"smiles": "CCOc1ccc2ccccc2c1/C=N/NC(=O)c1c(C)cc(C)[nH]c1=O", "B-score": -2}
{"smiles": "CCN(CC)c1ccc(NC(=O)c2ccc(=O)[nH]c2)cc1S(=O)(=O)Nc1ccc(OC)cc1", "B-score": -0.01}
{"smiles": "Cc1ccc2nnn(Cc3cccc(C(C)(C)C)c3O)c2c1", "B-score": -2.09}
{"smiles": "COc1ccc(-c2nnc(SCC(=O)Nc3cccnc3Cl)n2C)cc1", "B-score": "inactive"}
{"smiles": "COc1ccc2c(c1)C(=O)Nc1cc(Cl)ccc1N2", "B-score": "inactive"}
{"smiles": "CC1=C(C(=O)Nc2ccccc2)C(c2cccs2)C(C#N)=C(SCC#N)N1", "note": "(stereo unspecified)", "B-score": "-6.59 (active)"}
{"smiles": "COc1cc(C(=O)N(C)Cc2cccc(OC)c2OC)ccc1OCC(=O)Nc1cccc(C(F)(F)F)c1", "B-score": -4.11}
{"smiles": "Cc1ncc(CO)c(/C=N/NC(=O)c2cccc(S(=O)(=O)N3CCCC3)c2)c1O", "B-score": -2.49}
{"smiles": "Cc1ccc(S(=O)(=O)N2CCC(C(=O)NCCC3=CCCCC3)CC2)cc1C", "B-score": "inactive"}
{"smiles": "COc1cc(/C=C/C(=O)N2c3ccccc3Sc3ccc(C(F)(F)F)cc32)cc(OC)c1OC", "B-score": "-7.31 (active)"}
{"smiles": "COc1ccccc1NC(=O)COC(=O)c1ccccc1SCC(=O)N1CCCC1", "B-score": "inactive"}
{"smiles": "CC(C)CN(C(=O)Cn1c(=O)cnc2ccccc21)C1CCS(=O)(=O)C1", "note": "(stereo unspecified)", "B-score": -1.5}
{"smiles": "O=C(CN1CCN(c2ccc(O)cc2)CC1)NC1CCCc2ccccc21", "note": "(stereo unspecified)", "B-score": -0.25}
{"smiles": "CCOC(=O)c1sc(=NC(=O)c2ccc(Br)cc2)n(C)c1C", "B-score": "inactive"}
{"smiles": "O=C1c2oc3ccccc3c(=O)c2C(c2cccc(O)c2)N1c1ccccn1", "note": "(stereo unspecified)", "B-score": -0.06}
{"smiles": "O=C(NCc1ccccc1)C1=C[C@@H](c2ccc(C(F)(F)F)cc2)C[C@@H](OCc2ccc(CO)cc2)O1", "B-score": "-7.51 (active)"}
{"smiles": "COC(=O)[C@H](C)[C@H]1C[C@]1(C)[C@H](NC(=O)OCc1ccccc1)c1ccccc1", "B-score": -3.52}
{"smiles": "COc1ccccc1CNC(=O)CSc1nc(=O)n(Cc2ccncc2)c2c1CCC2", "B-score": -0.12}
{"smiles": "CC(=O)Nc1ccc(Nc2c3ccccc3nc3ccccc23)cc1", "B-score": "inactive"}
{"smiles": "COc1cc(Cl)ccc1OCc1cc(C(=O)N2CC[C@@H]3CCCC[C@H]3C2)no1", "B-score": -3.02}
{"smiles": "COc1ccc(C(CNC(=O)COc2ccccc2OC)N2CCCCC2)cc1", "note": "(stereo unspecified)", "B-score": "inactive"}
{"smiles": "O=C(CN1CCN(c2ccc(Cl)cc2)CC1)NCc1cccs1", "B-score": -0.84}
{"smiles": "CS(=O)(=O)n1nc(-c2ccccc2)nc1NCc1ccco1", "B-score": -0.02}
{"smiles": "COc1ccccc1NS(=O)(=O)c1ccc(C(=O)N2CCN(c3ccccc3O)CC2)cc1", "B-score": "inactive"}
{"smiles": "CCOc1cc(N2CCOCC2)c(OCC)cc1NC(=O)COc1cccc(Cl)c1", "B-score": "inactive"}
{"smiles": "N#CC1(NC(=O)COC(=O)CSc2ccc(F)cc2)CCCCC1", "B-score": "inactive"}
{"smiles": "COc1ccc(NC(=O)CN(C)C(=O)/C=C/c2cn(Cc3ccccc3)nc2-c2cccnc2)cc1", "B-score": -0.04}
{"smiles": "CCOc1ccc(C(C)=O)cc1COC(=O)CNC(=O)c1cccs1", "B-score": "inactive"}
{"smiles": "CCc1ccc(-c2cc(C(=O)NCc3ccco3)c3ccccc3n2)s1", "B-score": "-7.07 (active)"}
{"smiles": "Cc1ccc(S(=O)(=O)N2CCN(C(=O)c3ccc(-n4cncn4)c([N+](=O)[O-])c3)CC2)cc1", "B-score": -0.29}
{"smiles": "COc1cccc(CNc2nc3nc4c(c(=O)n3[nH]2)CCC4)c1", "B-score": "inactive"}
{"smiles": "COCCNC(=O)COc1ccccc1C", "B-score": -1.11}
